This is a sample that favours compounds with a hit; in the whole collection about 1.2% have one here.
GSH fluor – compound fluoresces at 488/530 nm on GSH beads | GSH beads flow cytometry, compound fluorescence 488/530 nm; active compounds read high | hit rate 0.25% among 190,000 | fluorescence (KMESF) at 10 µM; in the data active means fluorescence above about 89;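 further: glutathione beads carrying GST-tagged Bcl family fusion proteins plus one bare bead set; values are compound well signal with DMSO vehicle wells as background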
Avidin bead fluor – compound fluoresces at 488/530 nm on avidin beads; compound fluorescence 488/530 nm, flow cytometry; active compounds read high; fluorescence (KMESF) at 10 µM; hit rate 0.38% among 220,000; in the data active means fluorescence above about 47
RGS7-Gao reg – human RGS7-Galphao interaction regulation; P09471; Multiplexed bead flow cytometry, RGS7-Galphao binding; actives lie on both sides; binding response (% of control), % at 10 µM; hit rate 0.35% among 220,000; in the data active means binding response below about 49% or above about 150%; inconclusive means no clear call, values can overlap the other calls; inactive means in between;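 further: fluorescent Galphao held in activated GDP-AlF4 state binding bead-coupled RGS7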
Target sequence (P09471 whole entry, looked up): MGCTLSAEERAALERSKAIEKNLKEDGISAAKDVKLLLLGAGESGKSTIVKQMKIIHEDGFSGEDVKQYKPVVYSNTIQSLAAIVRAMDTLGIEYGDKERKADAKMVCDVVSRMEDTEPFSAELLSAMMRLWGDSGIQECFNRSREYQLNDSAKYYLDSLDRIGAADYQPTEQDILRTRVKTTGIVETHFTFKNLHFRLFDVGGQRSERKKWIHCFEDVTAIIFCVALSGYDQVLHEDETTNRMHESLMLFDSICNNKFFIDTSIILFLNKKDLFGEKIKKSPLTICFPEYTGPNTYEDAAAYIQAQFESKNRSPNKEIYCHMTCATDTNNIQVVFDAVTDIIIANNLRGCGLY
RGS8-Gao reg – regulators of human RGS8-Galphao interaction; multiplexed bead flow cytometry, RGS8-Galphao binding; actives lie on both sides; response (percent of control binding), % at 10 µM; hit rate 0.34% among 220,000; AID 1423; in the data active means response below about 60% or above about 140%; inactive means in between;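 further: Galphao activated as the GDP aluminium fluoride complex binding bead-coupled RGS8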
RGS4-Gao reg – modulates binding of RGS4 to human Galphao; P09471; Multiplexed bead flow cytometry; actives lie on both sides; binding response (% of control), % at 10 µM; hit rate 0.33% among 220,000; in the data active means binding response below about 49% or above about 150%; inactive means in between;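 further: fluorescent Galphao activated with aluminum fluoride binding bead-coupled RGS4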
RGS16-Gao – modulates binding between human RGS16 and Galphao; O15492+P09471; bead-based flow cytometry RGS16-Galphao binding, fluorescence; actives lie on both sides; binding response (% of control), % at 10 µM; hit rate 0.38% among 220,000; AID 1441;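 further: Galphao activated by GDP with aluminum fluoride before binding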
Target sequence (O15492 whole entry, looked up): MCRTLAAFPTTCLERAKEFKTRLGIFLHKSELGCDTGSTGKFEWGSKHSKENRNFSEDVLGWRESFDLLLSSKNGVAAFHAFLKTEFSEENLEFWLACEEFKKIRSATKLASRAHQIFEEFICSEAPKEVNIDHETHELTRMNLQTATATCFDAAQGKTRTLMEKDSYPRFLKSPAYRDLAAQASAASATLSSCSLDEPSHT
Target sequence (P09471 whole entry, looked up): as the sequence (P09471 whole entry, looked up) above
RGS-Gao – RGS4-Galphao interaction regulator (human); shares compounds with RGS16-Gao; multiplexed bead flow cytometry, RGS–Galpha-o binding; RGS4–Galpha-o binding response, % at 10 µM; hit rate 99% among 1,600;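 further: fluorescently labeled Galpha-o bound to GDP with aluminium fluoride binding biotinylated RGS beads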
Biotin-avidin – interferes with biotinylated probe binding to avidin beads; shares compounds with RGS16-Gao; streptavidin beads, fluorescein-biotin binding, flow cytometry; inhibition, % at 10 µM; 1,700 tested, under 10 active; AID 1783;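 active means inhibition above 50%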;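 further: median green fluorescence of gated singlet beads compared with DMSO control wells; 0% = DMSO wells and 100% = complete loss of bead fluorescence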
RGS8-Gao confirm – RGS8-Galphao interaction regulation, single point confirmation. AID 1836. bead-based flow cytometry RGS8-Galphao binding, fluorescence; actives lie on both sides. binding response (% of control), % at 10 µM. hit rate 3% among 1,700. shares compounds with RGS16-Gao; in the data active means binding response below about 72% or above about 130%; inactive means in between;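 further: Galphao activated as GDP AlF4 complex before binding bead RGS8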
RGS7-Gao single – confirmation of regulators of human RGS7-Galphao interaction. shares compounds with RGS16-Gao. bead-based flow cytometry RGS7-Galphao binding; actives lie on both sides. response (percent of control binding), % at 10 µM. hit rate 7.8% among 1,700. AID 1837; in the data active means response below about 75% or above about 130%; inactive means in between;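 further: fluorescent Galphao activated with GDP and aluminum fluoride binding bead-coupled RGS7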
RGS16-Gao single – RGS16-Galphao interaction regulation, single point confirmation; AID 1838; response (% of control binding), % at 10 µM; hit rate 4% among 1,700; shares compounds with RGS16-Gao; bead-based flow cytometry, RGS16-Galphao binding; actives lie on both sides; in the data active means response below about 74% or above about 130%; inactive means in between;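 further: Galphao activated as the GDP aluminium fluoride complex binding bead-coupled RGS16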
RGS4-Gao confirm – confirmation of regulators of human RGS4-Galphao interaction; RGS4-Galphao binding, multiplexed bead flow cytometry; actives lie on both sides; shares compounds with RGS16-Gao; binding response (% of control), % at 10 µM; hit rate 4% among 1,700; AID 1840; in the data active means binding response below about 74% or above about 130%; inactive means in between
RGS19-Gao conf – confirmation of regulators of human RGS19-Galphao interaction; shares compounds with RGS16-Gao; bead-based flow cytometry RGS19-Galphao binding; actives lie on both sides; response (percent of control binding), % at 10 µM; hit rate 5% among 1,700; in the data active means response below about 50% or above about 160%; inactive means in between;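 further: 100% = no compound control and 0% = blank background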
Starred values were filed as active, the others as inactive; u = inconclusive; x = no result given; [ ] = dose if it differs, or a comment. Unless noted, how the calls were made is not given here.

SMILES	GSH fluor	Avidin bead fluor	RGS7-Gao reg	RGS8-Gao reg	RGS4-Gao reg	RGS16-Gao	Biotin-avidin	RGS8-Gao confirm	RGS7-Gao single	RGS16-Gao single	RGS4-Gao confirm	RGS19-Gao conf	others
O=C(N1CCN(c2ccccc2)CC1)C12CC3CC(CC(C3)C1)C2	23	12	104.2	102.9	105.2	106.4	x	x	x	x	x	x
c1ccc(CCN(Cc2ccccc2)Cc2nc(C3CC3)no2)cc1	8	9	105.3	104.8	102.1	109.6	x	x	x	x	x	x
CC(=O)Nc1ccc2c(c1)OCCOCCOc1cc(NC(C)=O)ccc1OCCO2	x	9	u	100.7	102.5	102.2	x	x	x	x	x	x
CCOC(=O)NC(=O)CSc1ccc(C)cc1C	11	11	101.8	104.6	106.9	106.1	x	x	x	x	x	x
CC(C)C(=O)NC(NC1CCS(=O)(=O)C1)C(Cl)(Cl)Cl (stereo not given)	21	14	112.9	110.3	100.4	106.8	x	x	x	x	x	x
O=C(NCc1ccco1)c1ccc(S(=O)(=O)N2CCCc3ccccc32)cc1	43	0	88.5	77.3	79.8	-44.4*	x	x	x	x	x	x	RGS-Gao=79.8*
COc1ccc(CNCCC(c2ccc(OC(C)C)cc2)C(C)C)cc1OC (stereo not given)	5	10	119.5	142.0*[activator]	117.3	228.5	2.9	103.0	98.5	102.8	98.1	96.7	RGS-Gao=117.3*
COC(=O)c1[nH]c2cccc(OC)c2c1NC(=O)CCN1CCC(C)CC1	22	33	100.3	101.0	100.3	101.1	x	x	x	x	x	x
CC(C)c1ccc2oc3nc(N)c(C(=O)O)cc3c(=O)c2c1	67	8	98.4	95.8	96.7	97.3	x	x	x	x	x	x
Cc1cccc(NC(=O)C2Cc3ccccc3CN2C(=O)OCc2ccccc2)c1C (stereo not given)	6	6	90.1	79.4	91.3	11.5*	-1.6	110.8	101.9	117.8	102.3	116.2	RGS-Gao=91.3*
COc1ccccc1/C=C/C=C1\Oc2c(ccc(O)c2CN2CCN(CCO)CC2)C1=O	15	127*	246.5*[activator]	146.0*[activator]	218.0*[activator]	284.3	1.3	103.8	106.8	101.3	101.2	80.4
CCSc1nnc(NC(=O)C(CC)(C(F)(F)F)C(F)(F)F)s1	11	9	100.7	102.2	100.7	101.0	x	x	x	x	x	x
Cc1ccc(C2CC(c3ccccc3)=NN2C(=S)Nc2ccccc2)o1 (stereo not given)	11	-1	-7.6*	11.1*	-30.8*	-19.6*	1.1	94.5	99.6	97.5	97.8	97.1
Cc1cc(C)c2c(CC(=O)NC(C)C)coc2c1	16	20	142.7	151.3*[activator]	141.4	160.2	-0.1	102.3	96.5	101.7	98.9	85.0	RGS-Gao=141.4*
COc1ccccc1CNC(=O)C(=O)NCC(c1ccco1)N1CCOCC1 (stereo not given)	28	15	92.3	99.7	93.7	92.3	x	x	x	x	x	x
CC1CCCCN1C(=O)COC(=O)c1n[nH]c2ccccc12 (stereo not given)	42	6	102.3	99.9	99.9	94.0	x	x	x	x	x	x
Cc1ccc(-c2nc3cccnc3s2)cc1NS(=O)(=O)c1ccc2c(c1)CCCC2	16	2	32.5*	46.4*	27.8*	28.9	0.1	104.4	102.4	103.0	104.3	107.5
CSCCC(NC(N)=O)C(=O)NCc1cccc(Cl)c1 (stereo not given)	6	7	105.0	109.3	108.7	125.5	x	x	x	x	x	x
Cc1[nH]c2ccccc2c1/C=N/NC(=S)NCc1ccccc1	17	34	u	106.4	159.4*[activator]	159.2	0.6	109.8	226.1*[activator]	146.5*[activator]	164.9*[activator]	294.1*[activator]
Cc1nnc(SCC(=O)NC(=O)NCc2ccco2)s1	10	15	u	101.3	98.5	101.0	x	x	x	x	x	x
CCN(CC)C(=O)c1ccc(S(=O)(=O)NCc2cccnc2)cc1	39	x	x	x	x	x	1.7	101.2	122.2	106.1	108.5	117.8
COc1cccc(NC(=O)Nc2cc(C)ccc2OC)c1	15	2	26.3*	33.8*	35.6*	21.6*	2.3	98.5	95.0	96.6	99.6	103.5
CC1=C(C(=O)Nc2ccc(F)c(F)c2)C(c2cccs2)NC(=S)N1 (stereo not given)	6	2	102.3	102.6	102.5	107.5	x	x	x	x	x	x
O=c1[nH]c2cc3c(cc2cc1CN(CC1CCCO1)S(=O)(=O)c1ccc(Cl)cc1)OCCO3 (stereo not given)	17	3	110.4	147.3*[activator]	110.4	402.8	1.2	99.8	107.3	102.6	105.6	103.0	RGS-Gao=110.4*
O=C(NCc1ccco1)C(C(=O)c1ccc(F)cc1)n1ccccc1=O (stereo not given)	22	5	97.8	100.5	101.0	95.3	x	x	x	x	x	x
SMILES	GSH fluor	Avidin bead fluor	RGS7-Gao reg	RGS8-Gao reg	RGS4-Gao reg	RGS16-Gao	Biotin-avidin	RGS8-Gao confirm	RGS7-Gao single	RGS16-Gao single	RGS4-Gao confirm	RGS19-Gao conf	others
O=C(N1CCN(Cc2ccccc2)CC1)C12CC3CC(CC(C3)C1)C2	18	x	x	x	x	x	1.7	100.2	101.3	102.9	104.2	100.6
COc1ccc(Cl)cc1S(=O)(=O)N1CCN(C)CC1	22	8	103.3	100.4	101.4	106.9	x	x	x	x	x	x
Cc1ccc(NC(=O)CSc2nnc(-c3cccs3)o2)cc1S(=O)(=O)N1CCCCC1	11	13	94.7	98.5	96.4	100.5	x	x	x	x	x	x
CCc1ccc2c(CN3CCN(S(=O)(=O)c4cccs4)CC3)cc(=O)oc2c1	11	11	104.4	102.1	104.5	103.0	x	x	x	x	x	x
Cc1cccc(C(=O)Nc2ccc(N3CCN(S(C)(=O)=O)CC3)cc2)c1	23	10	93.4	95.3	95.7	94.9	x	x	x	x	x	x
O=C(CC1CC2CCC1C2)Nc1nc(-c2ccccn2)cs1 (stereo not given)	11	10	u	92.1	91.4	86.5	x	x	x	x	x	x
CCN1CCN(C(=O)Cn2cnc3sc(C)c(S(=O)(=O)N4CCN(c5ncccn5)CC4)c3c2=O)CC1	15	11	98.0	100.7	100.7	100.0	x	x	x	x	x	x
CCN(CC)S(=O)(=O)c1cccc(-c2nnc(SCCOc3ccccc3C)o2)c1	33	x	152.5*[activator]	x	177.4*[activator]	210.7*[activator]	1.0	101.2	103.6	101.9	103.0	109.1
Cc1nc2ccccc2nc1N/N=C/c1ccc(O)cc1	x	7	u	99.3	97.2	96.5	x	x	x	x	x	x
